Usually AC50 stands for the concentration at which the activity in the assay is half-maximal.

For 11 compounds, outcome and AC50 results are on record in PubChem BioAssay (EPA / NIEHS).

Records with an inconclusive call do not appear. The source made the active and inactive calls. How the source made its calls, unless noted: active means hit-call score of the fitted dose curve at least 0.9, where 1 is the maximum; inconclusive means response in the unintended direction; inactive means score below 0.9.

Assay [1] can be described thus: TOX21_PR_BLA_Followup_Agonist_viability: Viability Assessment in the Tox21 HEK293 Progesterone Receptor (PR) Agonism Beta-lactamase Follow-Up Assay (AID 2283935).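 Further: signal loss means lower viability so actives are cytotoxic.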 In a few lines: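 Run multiplexed with the beta-lactamase FRET read, this endpoint measures ATP by CellTiter-Glo luminescence (30 min, room temperature). PR-UAS-bla HEK293T cells received compound 6 hr after plating and were then incubated 16 hr at 37C in 2% stripped serum.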

A short description of assay [2]: TOX21_PR_BLA_Followup_Antagonist_viability: Viability Assessment in the Tox21 HEK293 Progesterone Receptor (PR) Antagonism Beta-lactamase Follow-Up Assay (AID 2283936).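 Further: cells exposed to compound with R5020 agonist for 16 h; hits lower the luminescence signal meaning cytotoxicity.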 Put shortly:
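PR-UAS-bla HEK293T cells in medium with 2% charcoal-stripped FBS were treated with compounds plus R5020 for 16 hr at 37C. After the beta-lactamase read, CellTiter-Glo was added to the same wells and luminescence read after 30 min at room temperature.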

The target of the next assay is PGR (gene 5241) (UniProt P06401). Briefly: TOX21_PR_LUC_Followup_Antagonist: Tox21 HEK293 Progesterone Receptor (PR) Antagonism Luciferase Follow-Up Assay (AID 2283938).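 Further: curve fitted upward as signal gain over DMSO baseline despite antagonist label.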 Put shortly: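 HEK293-PR-A-luc cells were precultured 5 days in medium with 10% charcoal-stripped FBS, seeded 3,000/well, then exposed to compounds in DMSO for 16 h at 37C. Luciferase was read by ONE-Glo luminescence after 30 min at room temperature.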
Sequence of PGR (gene 5241) (P06401 whole entry, looked up): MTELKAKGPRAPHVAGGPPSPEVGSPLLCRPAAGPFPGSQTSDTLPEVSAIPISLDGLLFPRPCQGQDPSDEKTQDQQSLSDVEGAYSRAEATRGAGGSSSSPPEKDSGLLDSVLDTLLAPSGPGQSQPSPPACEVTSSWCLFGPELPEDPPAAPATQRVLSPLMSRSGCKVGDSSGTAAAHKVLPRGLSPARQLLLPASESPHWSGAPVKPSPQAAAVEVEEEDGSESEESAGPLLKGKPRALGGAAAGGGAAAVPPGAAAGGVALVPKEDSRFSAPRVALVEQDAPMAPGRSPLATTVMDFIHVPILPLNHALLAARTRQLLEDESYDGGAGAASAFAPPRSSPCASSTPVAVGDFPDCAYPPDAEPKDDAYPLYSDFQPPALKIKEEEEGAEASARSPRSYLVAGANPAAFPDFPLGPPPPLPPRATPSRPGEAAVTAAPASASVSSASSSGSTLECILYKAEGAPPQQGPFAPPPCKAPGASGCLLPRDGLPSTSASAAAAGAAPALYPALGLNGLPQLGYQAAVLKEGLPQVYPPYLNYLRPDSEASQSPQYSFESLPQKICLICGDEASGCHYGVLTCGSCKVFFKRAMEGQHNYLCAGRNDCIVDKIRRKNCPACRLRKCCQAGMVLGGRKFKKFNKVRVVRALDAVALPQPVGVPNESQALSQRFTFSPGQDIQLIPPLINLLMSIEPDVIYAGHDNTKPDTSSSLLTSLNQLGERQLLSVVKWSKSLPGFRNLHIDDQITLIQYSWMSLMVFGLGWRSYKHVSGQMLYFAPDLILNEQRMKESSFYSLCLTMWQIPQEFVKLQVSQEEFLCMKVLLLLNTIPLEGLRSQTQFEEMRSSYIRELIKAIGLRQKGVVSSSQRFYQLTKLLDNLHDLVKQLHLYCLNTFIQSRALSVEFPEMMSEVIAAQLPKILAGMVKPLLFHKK

Assay [3] has as its target Nucleoli Translocation, AR (gene 367) (UniProt P10275). Description: UPITT_HCI_U2OS_AR_TIF2_Nucleoli_Antagonist: University of Pittsburgh U2OS Androgen Receptor-Transcriptional Intermediary Factor 2 (AR-TIF2) Antagonism High Content Imaging Assay for Nucleoli Translocation (AID 2283997). Put shortly: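 Antagonism is read as loss of nucleolar AR-RFP signal relative to DHT, imaged in U2OS cells also carrying GFP-TIF2. Compounds screened at 20 uM final, 0.2% DMSO; primary actives retested in triplicate.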

The target is the same in assay [4]. Description: UPITT_HCI_U2OS_AR_TIF2_Nucleoli_Agonist: University of Pittsburgh U2OS Androgen Receptor-Transcriptional Intermediary Factor 2 (AR-TIF2) Agonism High Content Imaging Assay for Nucleoli Translocation (AID 2283998). In a few lines:
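Cells express human AR fused to red fluorescent protein and TIF2 fused to GFP. Red fluorescence in the nucleolar region was quantified by high-content imaging and fitted as gain-of-signal against a DMSO baseline. Compounds were tested at 0.195 to 50 uM final (0.5% DMSO).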

Assay [5] concerns the target Ratio of Nucleoli Translocation and Cytoplasm, AR (gene 367) (UniProt P10275). Description: UPITT_HCI_U2OS_AR_TIF2_Nucleoli_Cytoplasm_Ratio_Antagonist: University of Pittsburgh U2OS Androgen Receptor-Transcriptional Intermediary Factor 2 (AR-TIF2) Antagonism High Content Imaging Assay for Ratio of Nucleoli Translocation and Cytoplasm (AID 2283999).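 Further: antagonists lower the DHT-driven ratio of nucleolar to cytoplasmic red signal.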 In a few lines: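 High-content imaging of red fluorescence ratio, nucleoli versus cytoplasm, in U2OS expressing AR-RFP and TIF2-GFP, fitted relative to DHT. Compounds tested once at 20 uM final, then 0.195 to 50 uM final in serial dilution.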

Assay [6] has the same target. Briefly: UPITT_HCI_U2OS_AR_TIF2_Nucleoli_Cytoplasm_Ratio_Agonist: University of Pittsburgh U2OS Androgen Receptor-Transcriptional Intermediary Factor 2 (AR-TIF2) Agonism High Content Imaging Assay for Ratio of Nucleoli Translocation and Cytoplasm (AID 2284000).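 Further: hits raise the red nucleolar to cytoplasm ratio above vehicle.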 Put shortly:
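Compounds tested at 20 uM final in primary screen (0.2% DMSO) and 0.195-50 uM final in dose-response (0.5% DMSO). Imaging of human U2OS cells bearing RFP-AR and GFP-TIF2; endpoint is nucleoli/cytoplasm red signal ratio, positive direction relative to DMSO.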

In a further assay the test system is DIO1 (gene 1733). Description: CCTE_GLTED_hDIO1: CCTE's human Deiodinase 1 (DIO1) Inhibition Assay, Great Lakes Toxicology and Ecology Division (GLTED) Lab (AID 2283987).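 Further: isolated human DIO1 enzyme in a cell-free setup rather than cells; enzyme activity read as free iodide liberated from substrate via Sandell-Kolthoff colorimetry.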 Put shortly:
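Cell-free human DIO1 enzyme was incubated with test chemical for 3 h, and iodide released from substrate was measured by Sandell-Kolthoff absorbance. Loss of signal versus DMSO baseline indicated inhibition; plates were run in triplicate.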

The nature of assay [7]: TOX21_TR_RXR_BLA_Agonist_Followup_viability: Viability Assessment in the Tox21 Thyroid Hormone Receptor beta Retinoid X Receptor alpha (RXRa) Agonism Beta-lactamase (BLA) Follow-Up Assay (AID 2283970). In a few lines: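 CellTiter-Glo ATP luciferase read-out of cell viability, multiplexed with the beta-lactamase reporter run. RXRa-bla HEK293T cells in charcoal-stripped serum medium were exposed 16 h at 37C; data fitted both directions relative to DMSO.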

The nature of assay [8]: CCTE_Harrill_HTTr_Viability_MCF7: CCTE's 6-hour Cell Viability Assessment for the High-Throughput Transcriptomics (HTTr) Platform, in MCF-7 cells cultured in DMEM + 10% fetal bovine serum, Harrill Lab (AID 2284010; active means hit-call score of the fitted dose curve at least 0.9, where 1 is the maximum; inactive means score below 0.9). In a few lines: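 Propidium iodide exclusion, imaged by high-content analysis, gauged viability after a six-hour exposure across eight concentrations. Cells were MCF-7 grown in DMEM with 10% fetal bovine serum; fits run in both directions against DMSO.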

A short description of assay [9]: CCTE_Harrill_HTTr_Apoptosis_MCF7: CCTE's 6-hour Apoptosis Assessment for the High-Throughput Transcriptomics (HTTr) Platform, in MCF-7 cells cultured in DMEM + 10% fetal bovine serum, Harrill Lab (AID 2284011; active means hit-call score of the fitted dose curve at least 0.9, where 1 is the maximum; inactive means score below 0.9). Put shortly: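 MCF-7 cells in DMEM + 10% fetal bovine serum were exposed to chemicals for 6 hours over an eight-point dilution series. Caspase-3/7 activation was imaged by high content imaging with CellEvent Caspase 3/7 Green; bidirectional fitting used DMSO as baseline.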

Assay [10] can be described thus: CCTE_Harrill_HTTr_CellCount_MCF7: CCTE's Cell Proliferation Assessment for the High-Throughput Transcriptomics (HTTr) Platform, Harrill Lab (AID 2284012).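 Further: cells exposed to compound for six hours; intended direction is loss of nuclei count meaning fewer cells.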 Put shortly:
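Cell count from high-content imaging of Hoechst-labeled nuclei serves as viability/growth readout. Chemicals were applied to MCF-7 cells in eight concentrations for six hours, with fitting in both directions relative to DMSO.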

The nature of assay [11]: TOX21_PR_LUC_Followup_Agonist_viability: Viability Assessment in the Tox21 HEK293 Progesterone Receptor (PR) Agonism Luciferase Follow-Up Assay (AID 2283941).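 Further: loss of signal means cytotoxicity so actives lower viability.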 Put shortly: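 Cytotoxicity counter-readout in the PR-A luciferase reporter line HEK293, with 16 h compound exposure at 37C after cells were cultured in charcoal-stripped serum. Cellular ATP quantified by CellTiter-Glo luminescence.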

Sequence of Nucleoli Translocation, AR (gene 367) (P10275 whole entry, looked up): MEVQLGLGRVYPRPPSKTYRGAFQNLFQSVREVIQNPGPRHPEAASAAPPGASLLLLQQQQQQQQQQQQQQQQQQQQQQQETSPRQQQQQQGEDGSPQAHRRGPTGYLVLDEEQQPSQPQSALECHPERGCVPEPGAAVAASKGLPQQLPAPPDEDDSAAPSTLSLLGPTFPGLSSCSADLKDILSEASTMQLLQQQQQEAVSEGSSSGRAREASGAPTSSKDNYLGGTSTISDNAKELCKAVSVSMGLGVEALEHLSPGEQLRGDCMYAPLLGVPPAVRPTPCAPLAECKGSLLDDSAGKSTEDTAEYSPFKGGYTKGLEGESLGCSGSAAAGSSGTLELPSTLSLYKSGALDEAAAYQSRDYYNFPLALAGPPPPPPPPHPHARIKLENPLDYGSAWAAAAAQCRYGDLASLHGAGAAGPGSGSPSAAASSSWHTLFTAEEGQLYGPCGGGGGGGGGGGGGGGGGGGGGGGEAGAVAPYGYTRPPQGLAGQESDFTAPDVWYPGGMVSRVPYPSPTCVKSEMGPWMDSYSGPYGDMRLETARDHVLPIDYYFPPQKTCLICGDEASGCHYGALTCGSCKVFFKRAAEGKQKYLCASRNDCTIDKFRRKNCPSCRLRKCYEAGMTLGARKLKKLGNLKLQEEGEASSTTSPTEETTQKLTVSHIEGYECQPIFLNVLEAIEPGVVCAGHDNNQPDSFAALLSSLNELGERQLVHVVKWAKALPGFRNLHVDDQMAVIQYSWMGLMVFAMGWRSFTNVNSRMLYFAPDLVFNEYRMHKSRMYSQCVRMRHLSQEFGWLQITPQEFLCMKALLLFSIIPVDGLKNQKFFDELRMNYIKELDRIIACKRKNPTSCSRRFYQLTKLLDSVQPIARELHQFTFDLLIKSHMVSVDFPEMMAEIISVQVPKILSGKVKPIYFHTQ
Sequence of Ratio of Nucleoli Translocation and Cytoplasm, AR (gene 367) (P10275 whole entry, looked up): as above

With `C(=C(c1ccccc1)c1ccccc1)c1ccccc1`, the call in [1] and in [2] was inactive. Besides, the AC50 with PGR (gene 5241) is 32.3 µM (active).
In the case of `CN(C)Cc1ccccc1O`, the compound was classed as inactive in assay [3], in assay [4], in assay [5] and in assay [6].
Regarding `O=C(O)C(F)(F)C(F)(F)C(F)(F)C(F)(F)C(F)(F)C(F)(F)C(F)(F)C(F)(F)C(F)(F)C(F)(F)C(F)(F)C(F)(F)F`, the AC50 with DIO1 (gene 1733) was 39 µM (active).
On to `O=C(Cl)C(F)(F)C(F)(F)C(F)(F)C(F)(F)C(F)(F)C(F)(F)C(F)(F)C(F)(F)F`, for which the AC50 in the assay with DIO1 (gene 1733) is 165 µM (active).
In the case of `Nc1ccc(S(=O)(=O)Nc2nccs2)cc1`, the outcome in assay [7], in [8], in assay [9] and in assay [10] was inactive.
`CCCCCCCOC(=O)c1ccccc1C(=O)OCCCCCCC`: the result in assay [8], in assay [9] and in [10] was inactive.
For `CC/C=C\CCOC(C)=O`, the result in assay [8] and in assay [9] was inactive.
Consider `CNC(=S)NC`, for which the compound was called inactive in [3], in assay [5], in assay [8], in assay [9] and in [10].
As for `[Co]`, the outcome in [3], in assay [4] and in assay [6] was inactive.
Turning to `C#C[C@]1(O)CC[C@H]2[C@@H]3CCc4cc(OC)ccc4[C@H]3CC[C@@]21C`, the compound was classed as inactive (in [1]; in assay [2]; with PGR (gene 5241); in assay [11]; in [8]; in assay [9]). The compound was classed as inactive in [10].
Turning to `CC(Cc1ccc(O)c(O)c1)C(C)Cc1ccc(O)c(O)c1` (configuration not stated), the AC50 in the assay with DIO1 (gene 1733) was 6.62 µM (active). The outcome in [8], in assay [9] and in [10] was inactive.
